# From PubChem BioAssay
# Mtb MbtI inh: blocks the Mycobacterium tuberculosis siderophore enzyme MbtI | P9WFX0 | inhibition, % (test concentration not listed) | purified MbtI enzyme, fluorescence intensity read-out | hit rate 0.89% among 100,000; in the data active means inhibition mostly above about 56%, no sharp cut-off; inactive means mostly below about 77%
# PV pol inh: inhibitors of poliovirus RNA polymerase binding and polymerization. hit rate 0.66% among 150,000. poliovirus polymerase elongation, fluorescence polarization; hits give low values. P03300. % elongation, % (compound at 16.7 µg/mL); in the data active means % elongation below about 90%
# Mtb MenB inh: inhibitors of Mycobacterium tuberculosis MenB enzyme. P9WNP5. MenB enzyme assay, absorbance read-out. inhibition, % (concentration not given with the values). hit rate 0.43% among 100,000; in the data active means inhibition above about 21%, passing the limit was not always enough
# Target sequence (P9WNP5 whole entry, looked up): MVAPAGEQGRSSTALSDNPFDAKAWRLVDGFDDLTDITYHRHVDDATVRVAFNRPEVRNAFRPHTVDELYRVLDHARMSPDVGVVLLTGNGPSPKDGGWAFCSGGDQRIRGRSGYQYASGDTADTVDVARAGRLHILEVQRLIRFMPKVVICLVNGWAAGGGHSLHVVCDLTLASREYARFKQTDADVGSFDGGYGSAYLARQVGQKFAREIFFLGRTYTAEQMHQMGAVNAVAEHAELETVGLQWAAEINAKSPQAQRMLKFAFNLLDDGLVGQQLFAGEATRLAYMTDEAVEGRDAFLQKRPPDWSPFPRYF
# Starred values were filed as active, the others as inactive; i = inactive; . = no result shown. In the library only some 1.4% were active in any assay of this set; here they are far more common.
SMILES,Mtb MbtI inh,PV pol inh,Mtb MenB inh
COc1ccc(N2CCN(/C=C3\C(=O)N(c4ccc(C)cc4)C(=O)c4ccccc43)CC2)cc1,52.1,97.0,-23.0
Cc1cccc(CCNC(=O)[C@H](Cc2ccccc2)N2Cc3ccccc3C2=O)c1,-1.0,101.0,-13.1
C1COCCNCCOCCN1,-9.4,88.0*,-20.9
CCc1ccc(/C=C2/C(=O)N(C)C(=S)N2C)cc1,-10.6,102.0,-149.9
COc1ccc(-c2cn3c(n2)sc2cc(C(=O)NCCCN4CCCCCC4)ccc23)cc1,.,100.0,.
CCCN1CCOC(CC(=O)Nc2ccc(Br)cc2Br)C1=O (stereo not given),87.0*,.,.
C=CCN(Cc1ccc(Cl)s1)c1ncnc2sccc12,-1.1,105.0,-16.0
CCOC(=O)c1ccc(C(=S)N2CCCC2)cc1,77.3*,69.0*,-7.6
Cc1ccc(C(=O)CBr)cc1C,88.4*,101.0,.
CSc1nn(C)c2cnn(C)c(=O)c12,71.4,55.0*,-1.9
CCOC(=O)N1CCN(S(=O)(=O)N2CCC(C(=O)O)CC2)CC1,-6.0,100.0,-1.2
CCN(CC)C(=O)CN1C(=O)COCC1=O,-8.6,99.0,26.2*
Cc1cc2nc(Sc3ccccc3Cl)cc(=O)n2o1,29.9,105.0,-18.1
CNc1nc(SCC(=O)OC)nc(N2CCOCC2)n1,2.5,104.0,55.9*
COc1ccc(NC(=S)N(CC2CC=CCC2)CC2CCCO2)cc1 (stereo not given),.,97.0,-11.3
COc1cc2c(cc1OC)CN(C(=O)/C=C/c1ccc(OCc3c(C)noc3C)c(OC)c1)CC2,-10.0,101.0,-15.5
Cc1onc(-c2ccccc2)c1C(=O)OCCCn1c(=O)[nH]c2ccccc21,-7.3,105.0,-27.8
Nc1c(-c2ccccc2)nc2ccccn12,108.3,102.0,3.3
CCNC1CC(=O)N(c2ccc(C(=O)OCC)cc2)C1=O (stereo not given),6.3,100.0,30.4
CCN(CC)C(=O)c1cnn(-c2ccccc2)c1-n1cccc1,3.0,100.0,6.4
Cc1sc2nc(CC(=O)N3CCCC3)[nH]c(=O)c2c1C,66.7,75.0*,-53.2
COC(=O)Nc1sc2c(c1C(=O)OC)CCC2,21.0,101.0,-20.9
O=C1CCCC2=C1C1(O)C(=O)c3ccccc3C1(O)O2 (stereo not given),14.5,78.0*,-30.6
Cc1nn(CC(=O)N2CCCC2)c(C)c1NC(=O)c1cnn2c1NC(c1ccco1)CC2C(F)(F)F (stereo not given),-2.1,99.0,-16.7
S=c1[nH]nc(-c2ccncc2)n1C1CC1,59.8*,.,9.0
SMILES,Mtb MbtI inh,PV pol inh,Mtb MenB inh
N#C/C(=C1\CCCCCN1)c1nc2ccccc2[nH]1,-8.2,99.0,-2.2
Cc1sc2c(c1C)C1=NS(=O)(=O)CCN1C=N2,112.2,76.0*,-32.9
N=C1C(c2nc3ccccc3s2)=C(O)CN1/N=C1\C(=O)Nc2ccccc21,1.1,100.0,-4.5
CC(Sc1ccccn1)C(=O)Nc1ccccc1 (stereo not given),93.7*,102.0,-41.6
O=C(CCc1nc2ccccc2s1)N1CCN(c2ccccn2)CC1,-41.0,107.0,-19.4
Cc1ccc(OCc2cc(=O)n3c4c(sc3n2)CCCC4)cc1C,.,106.0,.
O=C(CSc1nc2ccccc2c(=O)[nH]1)c1ccc(O)cc1O,81.7*,104.0,5.7
CCN(CC)C(=O)Nc1cccc(Cl)c1,0.2,101.0,32.7*
COc1ccc(CNC(=O)CNCc2ccco2)cc1OC,-0.9,93.0,-33.4
COc1cc2c(cc1O)C(C)NCC2 (stereo not given),8.1,100.0,-23.1
CC1=CC(C)(C)N(C(=O)/C=C/c2ccccc2)c2ccc(C)cc21,13.7,99.0,-37.0
CC(CC1CC(C)(C)OC1=O)C(=O)Nc1nncs1 (stereo not given),-4.9,100.0,-24.0
Clc1ss/c(=N\c2ccccn2)c1Cl,.,87.0*,-19.4
CC(C)OP(C)(=O)C(N)=O (stereo not given),-7.5,101.0,1.0
O=c1[nH]c2sc3c(c2c2nc(-c4cc(-c5ccccc5)nn4-c4ccccc4)nn12)CCC3,-10.1,104.0,-32.8
O=C(COC(=O)[C@@H]1CC(O)CN1S(=O)(=O)c1ccc2c(c1)OCCO2)c1ccccc1 (stereo not given in full),2.5,106.0,-13.7
Cn1c(=O)c2ncnnc2n(C)c1=O,-2.6,63.0*,-22.2
O=C(N/N=C/c1ccco1)C1CN(S(=O)(=O)c2ccccc2)CCN1S(=O)(=O)c1ccccc1 (stereo not given),83.6*,102.0,-32.4
CNC(=O)N(O)c1ccccc1,-11.8,102.0,13.1
Cc1cc2ccccc2nc1SCC(N)=O,-19.4,102.0,14.0
COc1ccc(OCc2nn3c(C(F)(F)F)nnc3s2)cc1,-15.7,100.0,1.3
COc1cccc(C(=O)CS)c1,86.7*,101.0,-9.7
CCCC(=O)N/N=C/c1ccc(Br)cc1,0.7,103.0,-15.0
CCc1ccc(CN2CCN(CC)CC2)cc1,0.9,102.0,34.6*
Cc1ccc2nc(C(F)(F)F)[nH]c2c1,.,106.0,-19.5
SMILES,Mtb MbtI inh,PV pol inh,Mtb MenB inh
C=CCN(CC=C)C(=O)Cc1ccc(C)cc1,-4.3,101.0,-22.0
CC(C)(CNc1nsc2ccccc12)N1CCOCC1,49.5,89.0*,1.8
N#CCOC(=O)c1nc(-c2ccccc2)n(-c2ccccc2)n1,-5.0,83.0*,-10.6
CCOc1nc(C)nc2c1sc(=S)n2C,.,106.0,0.9
O=C(CSc1nnc(-c2cccs2)o1)Oc1ccccc1,.,94.0,.
Cc1ccc2nc(N=C(N)N)nc(C)c2c1,26.4,101.0,7.6
O=C(OCc1cc(=O)oc2cc3c(cc12)CCC3)c1ccc(-n2cnnn2)cc1,51.9,101.0,-5.9
O=C(NCCn1ccc2ccccc21)c1cccc2ccccc12,6.9,101.0,-17.7
COc1ccc(-c2oc3ncn4nc(COc5c(C)cccc5C)nc4c3c2-c2ccc(OC)cc2)cc1,.,108.0,.
CN1/C(=N\O)c2cccc3cccc1c23,81.4*,96.0,-70.4
COc1ccc2nc(NC(=O)CC(C)(C)C)sc2c1,-12.3,103.0,-44.5
COC(=O)c1ccc(C2N=C(c3cccc(OC)c3)CC(c3ccccc3O)N2)cc1 (stereo not given),1.6,105.0,-8.0
Cc1cccc(C(CC(=O)N2CCN(c3ccccc3F)CC2)n2cccc2)c1 (stereo not given),6.9,101.0,-12.4
Cc1nn(-c2ccccc2)c(C)c1NC(=S)NC(=O)c1cccs1,7.2,101.0,-3.4
CCC1CCCCN1C(=O)c1cc(-c2ccc(F)cc2)no1 (stereo not given),-23.0,106.0,3.1
CN1CCc2nc(NC(=O)c3ccc(S(=O)(=O)N(C)C)cc3)sc2C1,4.8,96.0,-43.3
